Source: PubChem BioAssay (Tox21)
Results filed as inconclusive are left out. Activity calls are given as the source filed them. Unless noted, calls follow the shape of the dose curve; as a rule, active = well fitted curve in the direction sought with a large enough effect in the repeat runs; inconclusive = weak or mixed curves; inactive = no such curve, though single readings can be large; an effect the other way counts as inactive or inconclusive.

Experiments:
[1] = target: Thyrotropin receptor (Homo sapiens) (UniProt P16473); experiment: qHTS assay to identify small molecule agonists of the thyroid stimulating hormone receptor (TSHR) signaling pathway (AID 1224843; calls by dose curve; also: nearly all actives have a fitted effect of over 45% in size)
Outline: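 Steps: seed 800 TSHR-HEK293 cells per well; add test compound and hold 30 min at ambient temperature; dispense cAMP-d2 then anti-cAMP cryptate; incubate 1 h at ambient; measure fluorescence intensity.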

[2] = qHTS assay to identify small molecule agonists of the hypoxia (HIF-1) signaling pathway - cell viability counter screen (AID 1224844; calls by dose curve; also: nearly all actives have a fitted effect of over 50% in size; also: potency is read from the fitted curve at half-maximal effect)
Outline: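 Cells (HRE-bla ME-180, 2,000 per well) sat 5 hrs at 37C, got compound for 17 hrs, were read for CCF4-AM FRET, and were finally lysed with CellTiter-Glo for a 30 min room-temperature luminescence read.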

[3] = qHTS assay to identify small molecule agonists of H2AX (AID 1224845; active = well fitted activation curve with a large enough effect in the signal ratio in the repeat runs, not every such curve was filed as active; the % refers to the signal ratio)
Outline: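 Wild-type CHO-K1 cells, plated overnight, exposed 3hr at 37C to 15 concentrations (0.76% DMSO final). Lysed, then HTRF anti-pH2AX (S139) cryptate and anti-H2AX-d2 antibodies, 24 hr room temperature; 665/620 nm emission read.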

[4] = qHTS assay to identify small molecule agonists of the hypoxia (HIF-1) signaling pathway (AID 1224846; active = well fitted activation curve with a large enough effect in the signal ratio in the repeat runs, not every such curve was filed as active; the % refers to the signal ratio)
Outline: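 A low-serum medium (0.5% dialyzed FBS) holding 2,000 HRE-bla ME-180 cells per well is preincubated for 5 hrs, dosed with compounds by pintool, and kept a further 17 hrs at 37C, 5% CO2 before CCF4-AM FRET detection of beta-lactamase.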

[5] = qHTS assay to identify small molecule agonists of H2AX - cell viability counter screen (AID 1224847; calls by dose curve; also: top concentration of the series differs between compounds; nearly all actives have a fitted effect of over 30% in size)
Outline: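 Cells plated first: CHO-K1, 1000 per well in 10% FBS medium, incubated overnight at 37C. Then 15-point compound titration added (final DMSO 0.76%) for 3 hr. Finally CellTiter-Glo added and luminescence read.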

[6] = qHTS RealTime-Glo MT Cell Viability Assay in HepG2 cells - 24 hour (AID 1224867); also: nearly all actives have a fitted effect of over 50% in size
Outline: (§1)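 Cell number in HepG2 cultures estimated from NanoLuc luminescence generated by metabolic reduction of a prosubstrate by living cells. The homogeneous, nonlytic format allowed repeated reads at 0, 8, 16, 24, 32 and 40 h of compound exposure.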

[7] = qHTS RealTime-Glo MT Cell Viability Assay in HEK293 cells - 32 hour (AID 1224868); also: top concentration of the series differs between compounds; nearly all actives have a fitted effect of over 50% in size
Outline: (§2)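 Homogeneous bioluminescent viability format in HEK293 cells (600 cells/well). Following 5 h at 37 C/5% CO2, 23 nL compound was pintooled; the signal was measured repeatedly during 40 h incubation.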

[8] = qHTS RealTime-Glo MT Cell Viability Assay in HepG2 cells - 40 hour (AID 1224870); also: nearly all actives have a fitted effect of over 50% in size
Outline: (§3)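 HepG2 cells (600/well) mixed with RealTime-Glo MT reagent, settled 5 h at 37 C/5% CO2 before compound addition. Nonlytic NanoLuc luminescence from viable-cell prosubstrate reduction read repeatedly during 40 h treatment at 37 C.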

[9] = A CellTox Green Cytotoxicity Assay to monitor cytotoxicity in HEK293 cells - 40 hour (AID 1224871); also: nearly all actives have a fitted effect of over 45% in size; also: potency is read from the fitted curve at half-maximal effect
Outline: (§4)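 Fluorescence intensity, read at 0, 8, 16, 24, 32 and 40 h of compound treatment, reflected dye binding to DNA of dead HEK293 cells; compounds (23 nL, DMSO) were added 5 h after plating cells with reagent.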

[10] = qHTS RealTime-Glo MT Cell Viability Assay in HEK293 cells - 16 hour (AID 1224872)
Outline: as §2

[11] = qHTS RealTime-Glo MT Cell Viability Assay in HepG2 cells - 8 hour (AID 1224873); also: nearly all actives have a fitted effect of over 55% in size
Outline: as §3

[12] = qHTS RealTime-Glo MT Cell Viability Assay in HEK293 cells - 40 hour (AID 1224874); conditions: RealTime-Glo luminescence; max response: stronger effect = lower value; also: nearly all actives have a fitted effect of over 50% in size
Outline: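 Viable HEK293 cells reduce a cell-permeant prosubstrate; the product diffuses out and is consumed by NanoLuc in the medium to give light. Compounds went in after a 5 h incubation and plates were read over the treatment course.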

[13] = A CellTox Green Cytotoxicity Assay to monitor cytotoxicity in HEK293 cells - 24 hour (AID 1224875); also: nearly all actives have a fitted effect of over 45% in size; also: potency is read from the fitted curve at half-maximal effect
Outline: as §4

[14] = A CellTox Green Cytotoxicity Assay to monitor cytotoxicity in HepG2 cells - 16 hour (AID 1224876); also: nearly all actives have a fitted effect of over 45% in size; also: potency is read from the fitted curve at half-maximal effect
Outline: (§5)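 Using 1536-well format, dye-containing HepG2 suspension was seeded, allowed 5 h at 37 C/5% CO2, dosed by pintool with compounds, positive and negative controls, and imaged for fluorescence across 40 h.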

[15] = qHTS RealTime-Glo MT Cell Viability Assay in HepG2 cells - 32 hour (AID 1224877); also: nearly all actives have a fitted effect of over 55% in size
Outline: as §1

[16] = A CellTox Green Cytotoxicity Assay to monitor cytotoxicity in HepG2 cells - 24 hour (AID 1224878); also: nearly all actives have a fitted effect of over 45% in size; also: potency is read from the fitted curve at half-maximal effect
Outline: as §5

[17] = A CellTox Green Cytotoxicity Assay to monitor cytotoxicity in HepG2 cells - 40 hour (AID 1224879); also: nearly all actives have a fitted effect of over 40% in size; also: potency is read from the fitted curve at half-maximal effect
Outline: as §5

[18] = qHTS assay to identify small molecule antagonists of the estrogen related receptor (ERR) signaling pathway from Tox21 library (AID 1224848); also: nearly all actives have a fitted effect of over 50% in size
Outline: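 Luminescent reporter read-out (ONE-Glo) from NTP's ERR cell line after 18 h treatment at 37 C with DMSO-dissolved Tox21 compounds; cells pre-plated 6 h beforehand at 2,000 per well.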

[19] = A CellTox Green Cytotoxicity Assay to monitor cytotoxicity in HEK293 cells - 0 hour (AID 1224869); also: nearly all actives have a fitted effect of over 50% in size
Outline: as §4

[20] = qHTS assay to identify small molecule agonists of the estrogen related receptor (ERR) signaling pathway from Tox21 library (AID 1224849; calls by dose curve; also: nearly all actives have a fitted effect of over 15% in size); conditions: ERR reporter cell line, ONE-Glo luciferase, 18 h; at 92.4 µM (top of the series) unless noted
Outline: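 Screening used an NTP-provided ERR luciferase cell line. Compounds in DMSO were added 6 h after seeding and left 18 h at 37 C before a 30 min ONE-Glo step and luminescence reading.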
% is scaled to controls: 0 for no effect and ±100 for the full control effect.

Chain of Thyrotropin receptor (Homo sapiens) (P16473 whole entry, looked up): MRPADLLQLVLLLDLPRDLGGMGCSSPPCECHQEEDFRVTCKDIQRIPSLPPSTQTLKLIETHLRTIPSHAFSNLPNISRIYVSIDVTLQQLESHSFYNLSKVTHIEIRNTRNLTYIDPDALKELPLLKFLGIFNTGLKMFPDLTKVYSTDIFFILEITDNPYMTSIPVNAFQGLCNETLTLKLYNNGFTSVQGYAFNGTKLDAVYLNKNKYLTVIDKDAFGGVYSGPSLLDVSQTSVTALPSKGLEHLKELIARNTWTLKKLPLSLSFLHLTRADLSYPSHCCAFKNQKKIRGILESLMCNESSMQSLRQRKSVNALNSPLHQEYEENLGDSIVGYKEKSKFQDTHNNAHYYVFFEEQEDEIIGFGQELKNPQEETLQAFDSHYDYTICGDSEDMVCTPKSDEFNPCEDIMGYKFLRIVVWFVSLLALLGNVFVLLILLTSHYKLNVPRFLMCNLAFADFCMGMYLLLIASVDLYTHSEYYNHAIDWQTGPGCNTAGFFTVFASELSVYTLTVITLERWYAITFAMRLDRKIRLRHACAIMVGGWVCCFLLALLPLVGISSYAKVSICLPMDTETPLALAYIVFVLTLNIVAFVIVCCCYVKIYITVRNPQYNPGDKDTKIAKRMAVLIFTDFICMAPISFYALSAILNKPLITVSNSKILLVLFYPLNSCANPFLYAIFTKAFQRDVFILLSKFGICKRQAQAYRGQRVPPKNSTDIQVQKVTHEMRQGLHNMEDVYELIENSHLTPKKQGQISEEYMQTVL

CCCCCCCCCCCCCCCCN
active: Potency [9] 12 µM | Potency [13] 10.7 µM | Potency [14] 23.9 µM | Potency [16] 21.3 µM | Potency [17] 23.9 µM
inactive: Potency [1] | Potency [2] | Potency [3] | outcome [4] | Potency [5] | outcome [6] | Potency [7] | Potency [8] | Potency [10] | outcome [11] | max response [12] 11.5% | Potency [15]

CC(C)Oc1ccccc1O
inactive: Potency [1] | Potency [2] | Potency [3] | Potency [5] | Potency [18] | outcome [6] | Potency [7] | Potency [19] | Potency [8] | Potency [9] | Potency [10] | outcome [11] | max response [12] 2.84% | Potency [14] | Potency [15] | Potency [16] | Potency [17]

Nc1ccc(F)cc1F
inactive: Potency [1] | Potency [2] | Potency [3] | outcome [4] | Potency [5] | outcome [6] | Potency [7] | Potency [19] | Potency [9] | Potency [10] | outcome [11] | max response [12] -13.8% | Potency [14] | Potency [15] | Potency [16] | Potency [17]

CCCCCCCCCCCCCCCCCCCl
inactive: activation [1] -0.25% [at 8.39 µM] | activity change, negative = cytotoxicity [2] 0.227% [at 6.97 µM] | activation (H2AX phosphorylation) [3] -0.95% [at 14 µM] | activity change, negative = cytotoxicity [5] 2.91% [at 14 µM] | activity, negative = inhibition [18] 23.3% [at 8.39 µM] | activity change, negative = cytotoxicity [6] 1.13% [at 6.97 µM] | activity change, negative = cytotoxic [7] -2.36% [at 6.97 µM] | cytotoxicity [19] 0.805% [at 6.97 µM] | activity change, negative = cytotoxic [8] 2.37% [at 6.97 µM] | cytotoxicity increase [9] -1.51% [at 6.97 µM] | viability change, negative = cytotoxic [11] -0.0977% [at 6.97 µM] | max response [12] 5.75% | cytotoxicity increase [14] -7.85% [at 6.97 µM] | activity change, negative = cytotoxic [15] 2.68% [at 6.97 µM] | cytotoxicity [16] -10.6% [at 6.97 µM] | cytotoxicity increase [17] -13.3% [at 6.97 µM]

C[C@H](N)C(=O)N[C@@H](C)C(=O)NC1[C@H]2CN(c3nc4c(cc3F)c(=O)c(C(=O)O)cn4-c3ccc(F)cc3F)C[C@@H]12 (stereo partly specified)
inactive: Potency [1] | Potency [2] | Potency [3] | Potency [5] | Potency [18] | outcome [6] | Potency [7] | Potency [19] | Potency [8] | Potency [9] | Potency [10] | outcome [11] | max response [12] 0.749% | Potency [13] | Potency [14] | Potency [15] | Potency [16] | Potency [17]

Cc1cc(C)n(CO)n1
inactive: Potency [1] | Potency [2] | Potency [3] | outcome [4] | Potency [5] | outcome [6] | Potency [7] | Potency [19] | Potency [9] | outcome [11] | max response [12] 1.2% | Potency [15] | Potency [16] | Potency [17]

C[Si](C)(C)O[Si](C)(C)O[Si](C)(C)C
inactive: Potency [1] | Potency [2] | Potency [3] | outcome [4] | Potency [5] | outcome [6] | Potency [19] | Potency [8] | Potency [9] | Potency [10] | outcome [11] | max response [12] 7.13% | Potency [14] | Potency [15] | Potency [16] | Potency [17]

CCCC1CCOC(C)S1 (stereo unspecified)
inactive: Potency [1] | Potency [2] | Potency [3] | outcome [4] | Potency [5] | outcome [6] | Potency [19] | Potency [8] | Potency [9] | Potency [10] | outcome [11] | max response [12] 4.04% | Potency [13] | Potency [14] | Potency [15] | Potency [16]

CCc1ccc(C(=O)C(C)CN2CCCCC2)cc1 (stereo unspecified)
inactive: Potency [1] | Potency [2] | Potency [3] | outcome [4] | Potency [5] | outcome [6] | Potency [7] | Potency [19] | Potency [9] | outcome [11] | max response [12] 7.68% | Potency [13] | Potency [14] | Potency [15] | Potency [16]

CCCN(C1CCN(C(=O)C2CCNCC2)CC1)[C@@H]1CCc2ccc(OC)cc2C1
inactive: Potency [1] | Potency [2] | Potency [3] | Potency [5] | Potency [18] | activity change, positive = activation [20] -8.07% | outcome [6] | Potency [19] | Potency [8] | outcome [11] | Potency [15]

Cc1cccc(C)c1NC(=O)CN1CCCC1
inactive: Potency [1] | Potency [2] | Potency [3] | outcome [4] | Potency [5] | outcome [6] | Potency [7] | Potency [19] | Potency [8] | Potency [9] | outcome [11] | max response [12] 8.7% | Potency [14] | Potency [15] | Potency [16] | Potency [17]

CCCCCCOC(=O)c1ccccc1
inactive: Potency [1] | Potency [3] | Potency [5] | Potency [18] | activity change, positive = activation [20] 5.95% | outcome [6] | Potency [19] | Potency [8] | Potency [9] | outcome [11] | Potency [13] | Potency [14] | Potency [15] | Potency [16] | Potency [17]
active: Potency [2] 19.5 µM

COc1ccc(C(=O)c2ccc(C)cc2)c(O)c1
active: activity change, positive = activation [20] 16.4%
inactive: Potency [1] | Potency [2] | Potency [3] | outcome [4] | Potency [18] | outcome [6] | Potency [19] | Potency [8] | Potency [9] | outcome [11] | Potency [13] | Potency [14] | Potency [15] | Potency [16] | Potency [17]

CCc1ccc2c(c1)C(=O)c1ccccc1C2=O
inactive: Potency [1] | Potency [2] | Potency [3] | outcome [4] | outcome [6] | Potency [7] | Potency [19] | Potency [9] | outcome [11] | max response [12] 11.6% | Potency [13] | Potency [14] | Potency [15] | Potency [16] | Potency [17]

CCOC(OCC)OCC
inactive: Potency [1] | Potency [2] | Potency [3] | outcome [4] | outcome [6] | Potency [19] | Potency [8] | Potency [9] | Potency [10] | outcome [11] | max response [12] -1.36% | Potency [14] | Potency [15] | Potency [16] | Potency [17]

CCCCCCC/C=C/C=O
inactive: Potency [1] | Potency [2] | Potency [3] | outcome [4] | Potency [5] | outcome [6] | Potency [7] | Potency [19] | Potency [9] | Potency [10] | outcome [11] | max response [12] 6.61% | Potency [13] | Potency [14] | Potency [15] | Potency [16] | Potency [17]
